Measurements from the supplement of paper PMC8975748.
Structures can show the parent of a compound that is named as a salt.

Test system: Saccharomyces cerevisiae BY4741 SeMeCo community
Assay: z-score of subpopulation abundance vs DMSO median, subpopulation auxotrophic for HUM; higher = larger share of this subpopulation than in DMSO controls
Conditions: 10 µM; 24 h; SM minimal medium; subpopulation (auxotrophy): HUM
Protocol: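 Fluorescent four-plasmid SeMeCo (self-establishing metabolically cooperating S. cerevisiae BY4741 community; plasmids pH-mRuby2, pL-mWasabi, pU-eCFP, pM-TagRFP657) was grown 24 h in minimal SM medium with each Selleck FDA-approved drug at 10 µM in 384-well plates. Cells were fixed and imaged by high-content confocal microscopy. For each auxotrophic subpopulation (and the prototroph), a z-score gives the deviation from the DMSO vehicle-control population median.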

Row | Compound | z-score of subpopulation abundance
1 | CCN(CC)CCOc1ccc2c(c1)C(=O)c1cc(OCCN(CC)CC)ccc1-2 [Tilorone dihydrochloride] | -0.66
2 | COc1ccc(-c2nc3cc(C4=NNC(=O)CC4C)ccc3[nH]2)cc1 (stereo not given) [Pimobendan] | 0.52
3 | N=C(N)NS(=O)(=O)c1ccc(N)cc1 [Sulfaguanidine] | -1.13
4 | Cc1cccc(C)c1OCC(C)N (stereo not given) [Mexiletine HCl] | -0.49
5 | CC1=C(C(=O)O)N2C(=O)[C@@H](NC(=O)[C@H](N)C3=CCC=CC3)[C@H]2SC1 [Cefradine] | -0.79
6 | CC[C@H]1OC(=O)[C@H](C)[C@@H](O[C@H]2C[C@@](C)(OC)[C@@H](O)[C@H](C)O2)[C@H](C)[C@@H](O[C@@H]2O[C@H](C)C[C@H](N(C)C)[C@H]2O)[C@](C)(O)C[C@@H](C)CN[C@H](C)[C@@H](O)[C@]1(C)O [Azathramycin] | 0.01
7 | Oc1ccc([C@H]2COc3cc(O)ccc3C2)cc1 [Equol] | -0.27
8 | COc1ccc(C[C@H](N)C(=O)N[C@H]2[C@@H](O)[C@H](n3cnc4c(N(C)C)ncnc43)O[C@@H]2CO)cc1 [Puromycin 2HCl] | 0.39
9 | C[C@H]1COc2c(C3(N)CC3)c(F)cc3c(=O)c(C(=O)O)cn1c23 [Pazufloxacin mesylate] | -0.08
10 | CCOc1ccc2ccccc2c1C(=O)N[C@@H]1C(=O)N2[C@@H]1SC(C)(C)[C@@H]2C(=O)O [Nafcillin Sodium] | 0
11 | C[N+](C)(C)CCO.[Cl-] [Choline Chloride] | -0.76
12 | NC1CCN(c2nc3c(cc2F)c(=O)c(C(=O)O)cn3-c2ccc(F)cc2F)C1 (stereo not given) [Tosufloxacin p-Toluenesulfonate Hydrate] | -0.83
13 | CC1=C(C(=O)O)N2C(=O)[C@@H](NC(=O)[C@H](N)C3=CCC=CC3)[C@H]2SC1 [Cephradine monohydrate] | -0.61
14 | CN1CCN(c2cc3c(cc2F)c(=O)c(C(=O)O)cn3-c2ccc(F)cc2)CC1 [Difloxacin hydrochloride] | -0.72
15 | CCN(CC)CCOC(=O)c1ccc(N)cc1 [Procaine] | 0.39
16 | OCCN1CCN(CCCN2c3ccccc3Sc3ccc(Cl)cc32)CC1 [Perphenazine] | 0.73
17 | CCC[C@@H]1C[C@@H](C(=O)N[C@@H]([C@H]2O[C@H](SC)[C@H](O)[C@@H](O)[C@H]2O)[C@@H](C)O)N(C)C1 [Lincomycin HCl] | 0.3
18 | Cc1ccc(Nc2c(F)cccc2Cl)c(CC(=O)O)c1 [Lumiracoxib] | -1.5
19 | C[C@@H]1C/C=C/C=C/C=C/C=C/[C@H](O[C@@H]2O[C@H](C)[C@@H](O)[C@H](N)[C@@H]2O)C[C@@H]2O[C@](O)(C[C@@H](O)C[C@H]3O[C@@H]3/C=C/C(=O)O1)C[C@H](O)[C@H]2C(=O)O [Natamycin] | 25.6
20 | O=c1ccc2ccc(OCCCCN3CCN(c4cccc5sccc45)CC3)cc2[nH]1 [Brexpiprazole] | 0.25

Row | Compound | z-score of subpopulation abundance
21 | CNCC[C@@H](Oc1ccccc1C)c1ccccc1 [Atomoxetine HCl] | -1.01
22 | C/C(=C\C(=O)OCCCCCCCCC(=O)O)C[C@@H]1OC[C@H](C[C@@H]2O[C@H]2[C@@H](C)[C@H](C)O)[C@@H](O)[C@H]1O [Mupirocin calcium] | 1.29
23 | O=C(Cn1cnnn1)N[C@@H]1C(=O)N2C(C(=O)O)=C(CSc3nncs3)CS[C@H]12 [Ceftezole] | -1.25
24 | COc1ccc(C(C)=O)c(O)c1 [Paeonol] | 0.18
25 | Nc1ccc(S(=O)(=O)Nc2cnc3ccccc3n2)cc1 [Sulfaquinoxaline sodium] | 0.79
26 | CCN(Cc1ccncc1)C(=O)C(CO)c1ccccc1 (stereo not given) [Tropicamide] | 0.16
27 | O=S1(=O)CCN(CN2CCS(=O)(=O)NC2)CN1 [Taurolidine] | -0.52
28 | Nc1nc2c(ncn2COCCO)c(=O)[nH]1 [Aciclovir] | -1.32
29 | Cc1ccsc1/C=C/C1=NCCCN1C [Morantel tartrate] | -0.08
30 | C[C@H]1[C@H](NC(=O)/C(=N\OC(C)(C)C(=O)O)c2csc(N)n2)C(=O)N1S(=O)(=O)O [Aztreonam] | -0.1
31 | C[N+]1(C)CCC(=C(c2ccccc2)c2ccccc2)CC1 [Diphemanil Methylsulfate] | 0.68
32 | CC(=O)O[C@]1(C(C)=O)CC[C@H]2[C@@H]3C[C@H](C)C4=CC(=O)CC[C@]4(C)[C@H]3CC[C@@]21C [Medroxyprogesterone acetate] | -0.19
33 | CCCCc1oc2ccccc2c1C(=O)c1cc(I)c(OCCN(CC)CC)c(I)c1 [Amiodarone HCl] | 4.79
34 | C[C@]1(COc2ccc(N3CCC(Oc4ccc(OC(F)(F)F)cc4)CC3)cc2)Cn2cc([N+](=O)[O-])nc2O1 [Delamanid] | -0.19
35 | CN(C)CCCN1c2ccccc2Sc2ccccc21 [Promazine hydrochloride] | 0.07
36 | NNc1nncc2ccccc12 [Hydralazine HCl] | -0.64
37 | CCC(=O)NS(=O)(=O)c1ccc(-c2c(-c3ccccc3)noc2C)cc1 [Parecoxib] | -0.44
38 | CC/C(=C(/CC)c1ccc(O)cc1)c1ccc(O)cc1 [Diethylstilbestrol] | -1.46
39 | C=CCCCCCCCCC(=O)[O-].C=CCCCCCCCCC(=O)[O-].[Zn+2] [Zinc Undecylenate] | -0.02
40 | CCOC(=O)C1=C(C)NC(C)=C(C(=O)OC)C1c1cccc(Cl)c1Cl (stereo not given) [Felodipine] | -5.68
